Test results reported in PubChem BioAssay (NCI).
This is part of a sample that, as a whole, favours compounds with a hit. Of some 79,000 tested, about 15% had one in any assay. No stated cut-off is given here; in the data, active means growth inhibition above about 70%; inactive means the rest.

Experiments:
[1] = NCI Yeast Anticancer Drug Screen. Data for the rad50 strain (AID 155);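 further: 0% = growth of vehicle-only cultures of the same strain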; conditions: S. cerevisiae rad50 strain growth inhibition; at 50.0 µM; active compounds read high
In short: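 Cells are treated with compound, grown, and their growth is then scored against vehicle-only cultures of the same repair-deficient yeast strain.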

[2] = NCI Yeast Anticancer Drug Screen. Data for the mec2-1 strain (AID 157); conditions: S. cerevisiae mec2-1 strain, at 50.0 µM, active compounds read high
In short: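 Yeast mec2-1 mutant treated with compound. Readout: growth inhibition vs vehicle controls.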

[3] = NCI Yeast Anticancer Drug Screen. Data for the sgs1 mgt1 strain (AID 161);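 further: 0% = growth of cultures given vehicle only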; conditions: S. cerevisiae sgs1 mgt1 strain, at 50.0 µM, active compounds read high
In short: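 Genetically altered yeast, compound exposure, growth inhibition relative to vehicle.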

[4] = NCI Yeast Anticancer Drug Screen. Data for the cln2 rad14 strain (AID 165);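 further: 0% = growth equal to vehicle treated cultures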; conditions: S. cerevisiae cln2 rad14 strain, at 50.0 µM, active compounds read high
In short: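 cln2 rad14 yeast strain; compound exposure; growth inhibition read vs vehicle controls.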

[5] = NCI Yeast Anticancer Drug Screen. Data for the bub3 strain (AID 167); conditions: S. cerevisiae bub3 mutant strain, at 50.0 µM, active compounds read high
In short: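 Part of a panel of yeast mutants defective in DNA damage repair or cell cycle regulation. Each strain is grown with compound, and inhibition is calculated relative to solvent-treated cultures.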

[6] = NCI Yeast Anticancer Drug Screen. Data for the mlh1 rad18 strain (AID 175); conditions: S. cerevisiae mlh1 rad18 strain growth inhibition; at 50.0 µM; active compounds read high
In short: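 Yeast w/ defined DNA-repair lesions; compound exposure; growth vs vehicle controls → % inhibition.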

Measured: growth inhibition

CCCCN=Cc1ccc(Cl)cc1
inactive: [1] -2.65% | [2] -24.1% | [3] -32.1% | [4] 6.5% | [5] -19.9% | [6] -6%

CC(=O)Nc1ccc(N=Nc2cccc(C)c2)cc1C
inactive: [1] -1.6% | [2] -1.6% | [3] 10.1% | [4] -13.1% | [5] 2.4% | [6] -7.2%

O=C(Nc1ccc(F)cc1)C(=O)C(C(=O)c1ccccc1F)C1OC(=O)c2ccccc21 (stereo unspecified)
inactive: [1] 2.8% | [2] -0.05% | [3] -10.6% | [4] 1.55% | [5] -0.35% | [6] 2.25%

COc1ccc2[nH]c(=O)c(CO)c(CO)c2c1
inactive: [1] 0.45% | [2] -12.2% | [3] -1% | [4] -26.1% | [5] 0.55% | [6] 4.35%

CN(C)C(=O)CCCC(=O)c1cccc([N+](=O)[O-])c1
inactive: [1] 9.55% | [2] 3.5% | [3] 3.7% | [4] 10.6% | [5] 16% | [6] -13.3%

COC(=O)c1ccc(C(=O)OC)c(N)c1
inactive: [1] 0.95% | [2] 5.4% | [3] -1.85% | [4] -33% | [5] 3.95% | [6] 0.5%

COc1ccc(C(c2ccc(N(Cc3ccccc3)Cc3ccccc3)cc2NC(C)=O)c2ccc(N(Cc3ccccc3)Cc3ccccc3)cc2NC(C)=O)cc1OC
inactive: [1] 5.75% | [2] -5.25% | [3] -19.9% | [4] -8.55% | [5] -6.1% | [6] 26.7%

Brc1c(-c2ccccc2)oc2nc3ccccc3nc12
inactive: [1] 17.2% | [2] 0.2% | [3] 0.2% | [4] 7.45% | [5] 12.6% | [6] 3.8%

O=C(O)c1ccccc1C(=O)CCC(=O)c1ccccc1C(=O)O
inactive: [1] -43.5% | [2] -6.75% | [3] 14.3% | [4] -8.95% | [5] -0.05% | [6] 1.25%

Cc1ccc(NC(=O)CCC(=O)C(C#N)c2ccc(Cl)cc2)cc1C (stereo unspecified)
inactive: [1] -8.25% | [2] -7.95% | [3] 8.55% | [4] 4.75% | [5] 8.4% | [6] 0.25%

Cc1nn(C(=O)c2cccnc2)c(-c2ccccc2)c1N=Nc1ccc(C(=O)O)cc1
inactive: [1] -16.5% | [2] 11.2% | [3] 4.65% | [4] 29.4% | [5] -2.8% | [6] 18.8%

CCC(C)n1c(C)nc2cc(C(F)(F)F)cc(N)c21 (stereo unspecified)
inactive: [1] 20.7% | [2] 18.4% | [3] 8.4% | [4] -31.2% | [5] 11.6% | [6] 15.2%

CCOP(=O)(OCC)/C(=C/NC(=S)c1cccnc1)C(=O)OC
inactive: [1] -11% | [2] -1% | [3] -13% | [4] -7.75% | [5] 17.6% | [6] -2.2%

O=C(Cc1ccccc1)NCc1ccccc1
inactive: [1] -1.7% | [2] -7.15% | [3] 13.9% | [4] -3.3% | [5] 2.55% | [6] 8.7%

COc1cc(OC)cc(C(=O)NN)c1
inactive: [1] 19% | [2] -2.2% | [3] 5.1% | [4] 17.4% | [5] 0.5% | [6] -18.6%

COc1ccc(-c2nc(N)nc(-c3cc(C)ccc3O)c2Cl)cc1
inactive: [1] 12.7% | [2] -0.45% | [3] 5.3% | [4] 17.4% | [5] 6.5% | [6] 12.6%

CN(C)CCNS(=O)(=O)N(C)C
inactive: [1] -25.1% | [2] -25.1% | [3] -24.4% | [4] 7.45% | [5] -51.8% | [6] 8.45%

Cc1ccc2nc(N/N=C/c3sccc3C)cc(C)c2c1
inactive: [1] -24.3% | [2] -19.9% | [3] -20.9% | [4] -3.25% | [5] -30.1% | [6] -21.4%

CC1SC(=S)NC1=O (stereo unspecified)
inactive: [1] -16% | [2] -2.1% | [3] -10.8% | [4] -2% | [5] -10.9% | [6] -0.8%

O=C(O)c1ccccc1-c1ccccc1C(=O)O
inactive: [1] -3.95% | [2] -9.6% | [3] -10.9% | [4] -41.2% | [5] -1.8% | [6] 9%

CCNC(=O)NCN1CCOCC1
inactive: [1] 26.2% | [2] -0.5% | [3] 16.9% | [4] 9.45% | [5] 0.4% | [6] 9%
